B1: d1r12_design_ppi_352_dldesign_0_cycle0_af2pred (protein)
chain: SRARANYAQLVAESAEGGAKAAEAKAKAAKAAGDEATAKKYEEAAELYREGAALAKAGDIAGAVAKINEAAALLAA
B2: d1r12_design_ppi_675_dldesign_0_cycle0_af2pred (protein)
chain: DEARRAGALAFAEQLRASFAATRAAAAALPRASAAAALAGIAASAKQLGAVVPEAAELAAEAAAAAAAVAA
B3: d1r11_design_ppi_982_dldesign_0_cycle1_af2pred (protein)
chain: AAAARAQAAQVVADSARAAAKEAEAKAKEAEAKDPAYGKELKANAEKLKAAAEAAEADPAALPEAVKTLIEQTSNMRALEAKLAA
B4: d1r12_design_ppi_408_dldesign_0_cycle0_af2pred (protein)
chain: SLELAEAAHAAGRAAAADPARAAEAGALLKDMIAYALAASAAYREAEALRAAGGDQAAIDAAEAEAKAYEAKSKEKAAELKALAAAAA
B5: d1r12_design_ppi_822_dldesign_0_cycle1_af2pred (protein)
chain: AAAARAAEAAALAAAVTAAAAAVAAAVAAGTPDEGRAAARAFGRAALGAAARLPEVAPAVDAAADVVSDAYVAAVAAR
B6: d1r11_design_ppi_712_dldesign_0_cycle1_af2pred (protein)
chain: MTPAQQAAQLANQANSYITMAKAALAAGDLETAKEFAELAIEYATQAQKLDPALGTAVKAEAEAVLAQVNAA
B7: d1r12_design_ppi_87_dldesign_0_cycle1_af2pred (protein)
chain: GAALEEAERLMEEAEAALAQAEATGDQRLLGAAMAAAERAVELATREASPEEAAEVERRAAELFARAAEVSQRIAAALLARAAAQA
B8: d1r12_design_ppi_153_dldesign_0_cycle1_af2pred (protein)
chain: AAAHEAFVAEVTAVADAAADAASAAWLAGQTAGPEWRAVADRLVALAREALRAAADPARAPEARRAAAEAAALAAEAAALVAAA
B9: d1r12_design_ppi_474_dldesign_0_cycle0_af2pred (protein)
chain: KEELKKEIKKLAKKAKEHAEEAKRTAGDLGAMARHTTEAAAAAEKAQALAAKSGDEEAKKLAKEAKEAAAEATEHLVEAARAAA
B10: d1r12_design_ppi_293_dldesign_0_cycle1_af2pred (protein)
chain: AAAAEAARKAALAAAADAHAAGAQAALRAARQAAERGDPEAARTFMDLALTSAQQARDLYDEAGFPEKGKAVYEATRAAVAEVEALL
B11: d1r11_design_ppi_460_dldesign_0_cycle1_af2pred (protein)
chain: AAEEALKRAEELAKEVIELAEKVPEAAALGKKVREALEAARHGAESLMRAAARSTPEAAAVMNESAIAMNEAAIKLAEELRKEIEKIA
B12: d1r11_design_ppi_369_dldesign_0_cycle0_af2pred (protein)
chain: MQERLDAYNAEAGAALEAAAASTDGARRLALMRKAAGLGLAAAGYAAGPEAGEAAEKQAEARFAAADAALA
B13: d1r12_design_ppi_387_dldesign_0_cycle1_af2pred (protein)
chain: MEAARAAFERRKAALEADRAEAEALLADPATAAEGRALLAALAVRAKAYGKLFAAHDPELGAELTALGEEAAALA
B14: d1r12_design_ppi_102_dldesign_0_cycle0_af2pred (protein)
chain: AAAEAAARLAEAEALLAKAKEHAKKAKEAAKAGDLAAANQHATAASAAALAIKELGAPADIQAAADAAVAEAMDAVVAAAKAR
B15: d1r11_design_ppi_712_dldesign_0_cycle0_af2pred (protein)
chain: MTPEEKAARLAAAADAYIKMAKAALAAGKLEEAKEFAEAALKAAKEAEKLDPELGAKKAAEAKAVKAEIDAA
B16: d1r11_design_ppi_627_dldesign_0_cycle1_af2pred (protein)
chain: AEEVAARAAELTRTVHHGSPEEATAAARELTALVAAASPEAAAAGRRAIAETNKALLAETAAARAAAAAAAAAAAAAAAAAAA
B17: d1r11_design_ppi_865_dldesign_0_cycle0_af2pred (protein)
chain: DAELKAQAAKIAKEAIEKAKKAKDKNEVWRYASQGLAQLTRIAAAGSPEVKAFAAEQAKKLTEEAEKIVAAL
B18: d1r12_design_ppi_408_dldesign_0_cycle1_af2pred (protein)
chain: MEALAQAGHAANQAAAADPAQAPRAAALLREMIAHARAASAAWLEAQALEAAGGDPAAVAAARAAAAEHQAKAEALAAELKALAEAAA
B19: d1r12_design_ppi_352_dldesign_0_cycle1_af2pred (protein)
chain: SAARARYAALVAESAEVGAATYDAAAKAAEAAGDAATAAKYKEAAALYKAGADAAKAGDIAAAVAKINAAAALVAA

Biological target: CD276, Q5ZPR3
Sequence (Q5ZPR3 whole entry): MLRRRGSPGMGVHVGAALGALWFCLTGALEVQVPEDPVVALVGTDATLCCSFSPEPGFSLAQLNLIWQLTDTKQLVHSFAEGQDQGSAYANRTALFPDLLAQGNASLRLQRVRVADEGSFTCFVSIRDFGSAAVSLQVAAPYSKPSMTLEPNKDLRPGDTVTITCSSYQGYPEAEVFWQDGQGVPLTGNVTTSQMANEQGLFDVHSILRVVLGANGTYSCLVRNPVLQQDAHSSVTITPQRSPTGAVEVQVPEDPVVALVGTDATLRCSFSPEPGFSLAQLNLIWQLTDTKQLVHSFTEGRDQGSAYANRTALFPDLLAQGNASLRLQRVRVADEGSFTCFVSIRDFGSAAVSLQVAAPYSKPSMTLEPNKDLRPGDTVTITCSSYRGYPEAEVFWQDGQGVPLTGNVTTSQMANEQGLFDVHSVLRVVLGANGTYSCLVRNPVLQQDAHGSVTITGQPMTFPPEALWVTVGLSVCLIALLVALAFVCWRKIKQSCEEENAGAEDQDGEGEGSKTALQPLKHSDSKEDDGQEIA

Binding in a display sort, inactive:
B1 not found, B2 not found, B3 not found, B4 not found, B5 not found, B6 not found, B7 not found, B8 not found, B9 not found, B10 not found, B11 not found, B12 not found, B13 not found, B14 not found, B15 not found, B16 not found, B17 not found, B18 not found, B19 not found

— article PMC13494018
